The whole screen tested about 2,300 compounds, of which about 2,000 (87%) were called active. Cut-off read from the data, not from the text of the source: active = activation above about 11%; inactive = the rest. The set was probably picked from earlier hits. Only a sample is shown.

This assay deals with Nuclear receptor subfamily 1 group I member 2 (Homo sapiens) (UniProt O75469). The experiment in a line: activation of PXR luciferase reporter – cell-based, luciferase luminescence, counter-screen for AHR activator project (AID 434939).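 Note: human hepatoma DPX-2 cells expressing full-length human PXR; 0% = DMSO and 100% = reference agonist.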 Particulars: at 11.6 µM, stronger effect = higher value. A general note: A reporter such as luciferase makes a cellular process visible.
Nuclear receptor subfamily 1 group I member 2 (Homo sapiens), sequence (O75469 whole entry, looked up): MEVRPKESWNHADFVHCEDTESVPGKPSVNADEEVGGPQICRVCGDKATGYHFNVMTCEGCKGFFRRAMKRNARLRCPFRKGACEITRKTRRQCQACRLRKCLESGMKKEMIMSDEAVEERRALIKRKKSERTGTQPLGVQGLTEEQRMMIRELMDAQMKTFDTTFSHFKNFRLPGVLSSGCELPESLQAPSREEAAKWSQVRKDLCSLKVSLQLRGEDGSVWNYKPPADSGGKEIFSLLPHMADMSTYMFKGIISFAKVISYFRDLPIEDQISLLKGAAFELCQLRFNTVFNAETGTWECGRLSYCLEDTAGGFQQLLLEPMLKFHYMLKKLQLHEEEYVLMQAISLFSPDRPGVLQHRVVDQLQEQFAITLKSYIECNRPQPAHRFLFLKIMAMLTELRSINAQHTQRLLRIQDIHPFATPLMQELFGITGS
`CN(C)c1nc(Nc2ccc(Cl)c(Cl)c2)nc(N(C)C)n1`: the activation is 23.1% (active).

Turning to `COc1ccc(OC)c(-c2csc(-c3cccs3)n2)c1`, the activation is 21.7% (active).

`Cc1nc2sc(C(=O)c3ccccc3)c(N)c2c2c1CCCC2`: the activation is 69.6% (active).

For the compound `Cc1cc(N2CCOCC2)nc(-c2ccc(Br)cc2)n1`, the activation was 43.3% (active).

As for `O=C(Nc1cccc(Br)c1)c1ccc2snnc2c1`, the activation is 22.9% (active).

`CCSc1ccccc1C(=O)Nc1ccc2c(c1)OCO2`: the activation is 143% (active).

In the case of `Brc1ccc(C2=CC(c3ccco3)n3ncnc3N2)cc1` (stereo unspecified), the activation was 15% (active).

As for `Cn1cc(Cl)c(C(=O)NNC(=S)Nc2cccc(Cl)c2)n1`, the activation is 22.8% (active).

As to `CN(C)S(=O)(=O)Oc1ccccc1C(=O)Nc1ccccc1Cl`, the activation is 82.8% (active).

As to `COc1ccc(NC(=O)c2ccco2)cc1NC(=O)c1ccc(C#N)cc1F`, the activation is 14.9% (active).

On to `CCNC(=S)N1CCC(c2nc3cc(C)c(C)cc3[nH]2)CC1`, for which the activation is 21.2% (active).

Turning to `Brc1ccc(C2CC(c3ccccc3)=Nc3ccccc3N2)cc1` (stereo unspecified), the activation was 39.7% (active).

`CCn1c(NC(=O)c2nn(C)cc2Br)nc2ccccc21`: the activation is 22.6% (active).

With `Cc1nn(Cc2ccc(Cl)cc2)c(Cl)c1/C=N/NC(=O)c1cccnc1`, the activation was 39.9% (active).

With `COc1cc(NC(=O)c2ccc(-c3csc(C)n3)cc2)c(OC)cc1Cl`, the activation is 20.9% (active).

As for `O=C(N/N=C/c1c[nH]c2ccccc12)c1cc2ccccc2o1`, the activation was 7.59% (inactive).

For the compound `COc1ccc(Nc2nc(-c3ccccc3)cs2)cc1`, the activation was 12.8% (active).

Consider `C/C(CC1CC(C)(C)OC1=O)=N/Nc1nc(-c2ccccc2)cs1` (stereo unspecified), for which the activation is 189% (active).

As to `COc1ccc(Nc2nnc(C)c3ccccc23)cc1`, the activation is 73.7% (active).

On to `O=C(CSc1ccccn1)Nc1nc2c(ccc3ccccc32)s1`, for which the activation was 21.9% (active).

Turning to `CCC(C)NCC(=O)Nc1ccc([N+](=O)[O-])cc1C(=O)Nc1ccccc1F` (stereo unspecified), the activation was 40.5% (active).

Consider `CCn1ccnc1CN(C)Cc1nc(-c2ccc3c(c2)OCO3)no1`, for which the activation is 37.5% (active).

On to `CCOC(=O)N1CCN(C(=O)c2cc3c(-c4ccc(Cl)cc4)nn(C)c3s2)CC1`, for which the activation was 48.9% (active).

Take `NNc1nc2c(Cl)cccc2s1`: the activation was 8.29% (inactive).

For the compound `Cc1csc(NC(=S)Nc2cccc(Cl)c2)n1`, the activation is 21.6% (active).

Take `O=C(Nc1ccc(Cl)cn1)c1cnn2cccnc12`: the activation was 35.9% (active).

As for `CSc1ccc(C#N)cc1NC(=O)c1ccc(Cl)cc1`, the activation was 18.5% (active).

With `O=C(Nc1ccc(OC(F)(F)F)cc1)c1ccc2c(c1)no[n+]2[O-]`, the activation was 0.82% (inactive).

Regarding `C=CCNC(=O)CSc1nc2sc(C)c(C)c2c(=O)[nH]1`, the activation was 16.4% (active).

In the case of `NC(=O)Nc1ccccc1C(=O)NCCc1ccccc1`, the activation was 18.7% (active).

Consider `Cc1c(C(=O)NCC(c2ccco2)N2CCCC2)oc2ccc(Cl)cc12` (stereo unspecified), for which the activation is 56.2% (active).

Regarding `COc1cccc(-n2c(SCC(=O)NC3CCCCC3)nc3n[nH]c(C)c3c2=N)c1`, the activation is 160% (active).

With `O=C(Nc1ccc(C(F)(F)F)cc1)c1cccc(-n2cnnn2)c1`, the activation was 16.3% (active).

As for `Cc1cccc(NC(=O)c2ccc3ccccc3n2)n1`, the activation was 20.3% (active).

As for `COc1ccc2nc(Nc3nc(-c4ccncc4)cs3)sc2c1`, the activation was 38.6% (active).

Take `O=C(NCCCn1ccnc1)c1cc(-c2ccccc2)on1`: the activation is 41.3% (active).

For the compound `O=C(Nc1ccc(C2CC2(Cl)Cl)cc1)c1cccc([N+](=O)[O-])c1` (stereo unspecified), the activation was 19.2% (active).

On to `CCOc1ccccc1NC(=O)c1cccnc1`, for which the activation was 24.9% (active).

For `c1cnc(N2CCN(c3ccc4ccccc4n3)CC2)nc1`, the activation was 36.7% (active).

Regarding `C(=N\Nc1ccc2ccccc2n1)/c1ccc2c(c1)OCO2`, the activation was -10.5% (inactive).

For the compound `COc1cc2ccccc2cc1C(=O)Nc1ccc(N2CCOCC2)cc1`, the activation was 30.4% (active).

Take `Cc1cc(O)c(C(=O)/C=C/c2c(F)c(F)c(F)c(F)c2F)c(=O)o1`: the activation is 23.8% (active).

`COc1cccc(OC)c1C(=O)Nc1ccc(N2CCCCC2)cc1`: the activation is 53.1% (active).

Consider `CC(C)n1cnc2c(Nc3cccc(Cl)c3)nc(N(CCO)CCCO)nc21`, for which the activation is 255% (active).

`COc1cc(/C=N/N=C(\N)c2nonc2N)cc(OC)c1OC`: the activation was 14.7% (active).

For the compound `Cc1ccc(-c2nc(C#N)c(NCCCn3ccnc3)o2)cc1`, the activation is 34.4% (active).

Turning to `S=c1[nH]nc(-c2cc(-c3ccsc3)n[nH]2)n1-c1ccccc1`, the activation is 13.7% (active).

For `CNC(=O)c1ccc2nc(NC(C)=O)sc2c1`, the activation was 9.52% (inactive).

`Cc1nn2c3cc(N4CCOCC4)ccc3nc2c2ccccc12`: the activation is 63.2% (active).

`CCN(CC)C(=O)Oc1ccc(Br)cc1C(=O)Nc1ccc(F)c(Cl)c1`: the activation is 176% (active).

Take `COc1cc(CNCc2ccc3c(c2)OCO3)c([N+](=O)[O-])cc1OC`: the activation was 36.7% (active).

Regarding `OCCNc1nc(Nc2ccc(Cl)c(Cl)c2)nc2ccccc12`, the activation is 13.8% (active).

Consider `Cc1noc(C)c1/C=N/Nc1ccc2ccccc2n1`, for which the activation is 25.9% (active).

With `CC(C)n1ncc2c(C(=O)Nc3ccc(CC#N)cc3)cc(C3CC3)nc21`, the activation was 48.4% (active).

On to `CC(C)C(=O)Nc1c(C(=O)c2ccc(F)cc2)oc2ccccc12`, for which the activation is 25.4% (active).

`O=C(CCCCn1c(=O)[nH]c2ccccc2c1=O)NCc1ccc2c(c1)OCO2`: the activation is 37.2% (active).

For `Cn1c(SCC(=O)c2ccccc2)ncc(C(=O)Nc2ccc(F)cc2)c1=O`, the activation was 13.1% (active).

As to `COc1ccc(C(=O)Nc2ccccc2C(=O)N/N=C/c2ccccc2OC)cc1`, the activation was 28% (active).

`S=c1nc2ccccc2c2nc(-c3cccnc3)[nH]n12`: the activation is 24.9% (active).

On to `CC(=O)Nc1ccc(-c2nc3ccccc3o2)cc1`, for which the activation was 10.9% (active).

Take `O=C(NC1CC1)C1=C[C@H](c2c[nH]c3ccccc23)C[C@H](OCc2ccc(CO)cc2)O1`: the activation is 22.2% (active).

With `C/C(=N\NC(=O)CNc1cccc2ccccc12)c1ccc(Br)s1`, the activation is 13.8% (active).

On to `CC1Cc2ccccc2N1C(=O)CSc1nnc(C2CC2)n1C` (stereo unspecified), for which the activation was 80.9% (active).

`O=C(CC1Nc2ccccc2NC1=O)Nc1ccccc1` (stereo unspecified): the activation was 26.3% (active).

As to `O=C(CSc1cccc2cccnc12)N/N=C/c1cccnc1`, the activation was 10.2% (active).

For the compound `CCOC(=O)c1nc(-c2ccc3c(c2)OCO3)[nH]c1C`, the activation is 34.2% (active).

In the case of `Cc1ccnc(-n2sc3ccccc3c2=O)n1`, the activation was 25.7% (active).

Regarding `COc1ccc(C2NC(=O)c3ccccc3N2)cc1` (stereo unspecified), the activation was 6.29% (inactive).

In the case of `CCn1c2ccccc2c2cc(NC(=O)C/C(C)=N/NC(=O)c3ccccc3N)ccc21`, the activation was 45.7% (active).

As to `O=C(Cn1c(NCCO)nc2ccccc21)c1ccc(Cl)cc1Cl`, the activation was 31.4% (active).

As to `COc1cccc(-c2nc3cc(C)ccc3o2)c1`, the activation is 31.3% (active).

With `COc1ccccc1N1CCN(C(=O)c2cc3c(-c4ccc(Cl)cc4)nn(C)c3s2)CC1`, the activation was 39.5% (active).

As for `Cc1ccc(Cl)cc1NC(=O)C1CCCN(c2cnccn2)C1` (stereo unspecified), the activation was 41.2% (active).

`C/C(=N/NC(=S)Nc1ccccc1)c1ccc2c(c1)OCO2`: the activation is 76.5% (active).

On to `COc1ccccc1Nc1ncnc2c1oc1ccccc12`, for which the activation was 21.1% (active).

With `COc1ccccc1NC(=O)C1=C(C)NC2=C(C(=O)CCC2)C1c1ccc(C)o1` (stereo unspecified), the activation was 111% (active).

Regarding `Brc1ccc(-c2noc(-c3ccccc3)n2)o1`, the activation was 20.2% (active).

For `CCc1nc(Nc2ccc3nccnc3c2)c2oc3ccccc3c2n1`, the activation is 45% (active).

Take `O=C(Nn1c(-c2ccc(Cl)cc2)nc2ccccc2c1=O)c1cccnc1Cl`: the activation is 14.3% (active).

On to `O=C(Nc1cccc(Cl)c1)C1CCCN(c2cnccn2)C1` (stereo unspecified), for which the activation was 29.6% (active).

As to `Cc1ccnc(NC(=O)c2ccc(Cl)c([N+](=O)[O-])c2)c1`, the activation is 42.9% (active).

Take `Cc1cccc(N=Nc2c(O)[nH]c3ccc(F)cc23)c1`: the activation was 16.1% (active).

With `Nc1[nH][nH]c(=O)c1N=Nc1ccc2c(c1)OCO2`, the activation is 11.2% (active).

Regarding `CCCCC(=O)Nc1ccc(C(=O)Nc2cc(C(F)(F)F)ccc2Cl)cc1`, the activation was 15.4% (active).

Consider `C=CCOc1c(Br)cc(/C=N\n2nnnc2N)cc1OC`, for which the activation is 78.1% (active).

For the compound `N#C/C(=C(/O)COc1cccc2ccccc12)c1nc2ccccc2[nH]1`, the activation is 29.3% (active).

As to `O=C(Nc1cc(S(=O)(=O)Nc2ccc(Cl)cc2)ccc1O)c1ccc(F)cc1F`, the activation is 38.8% (active).

For `O=C(Cn1cncn1)N/N=C/c1c2ccccc2cc2ccccc12`, the activation is 13.7% (active).

In the case of `Cn1nc(-c2ccc(Cl)cc2)c2cc(C(=O)NCc3ccco3)sc21`, the activation is 26.7% (active).

Consider `COCCNc1nc(-c2ccccc2)nc2c1oc1ccccc12`, for which the activation was 28.9% (active).

On to `CSc1ncccc1C(=O)Nc1nc2ccc(F)cc2s1`, for which the activation was 11.7% (active).

Regarding `Cc1ccc(NC(=O)Nc2cccnc2)cc1`, the activation was 19.7% (active).

Take `Cc1nn(-c2ccccc2)c2[nH]c(C(F)(F)F)cc(=O)c12`: the activation was 25.8% (active).

For the compound `Cn1c(C(=O)NCCc2ccsc2)cc2c(=O)n(C)c3ccccc3c21`, the activation was 75.7% (active).

For the compound `Cc1cccc(NC(=O)Nc2ccc3c(c2)OCO3)n1`, the activation was 46.3% (active).

For `CCOC(=O)c1ccc2[nH]c3c(c2c1)CCCC3NC=O` (stereo unspecified), the activation is 5.7% (inactive).

For `Cc1cccc(Nc2nc(-c3ccccc3)cs2)n1`, the activation was 25.5% (active).

Turning to `CC(C(=O)N=Nc1c(O)n(C)c2ccc(Br)cc12)n1cnc2ccccc2c1=O` (stereo unspecified), the activation was 60% (active).

As for `O=C(Nc1ccc(-c2csc(Nc3cccc(C(F)(F)F)c3)n2)cc1)c1cccc(C(F)(F)F)c1`, the activation is 5.47% (inactive).

For the compound `Cc1ccc(NC(=O)NNC(=O)c2sccc2-n2cccc2)cc1`, the activation is 27% (active).

As for `Cc1nnc(NC(=O)/C=C/c2ccco2)s1`, the activation was 36.6% (active).

The values above are taken from PubChem BioAssay AID434939 (The Scripps Research Institute Molecular Screening Center, 2010).
